Laboratory results as given in PubChem BioAssay (EPA / NIEHS).
Records with an inconclusive call do not appear. The source made the active and inactive calls. Rule for the calls, unless noted: active = hit-call score of the fitted dose curve at least 0.9, where 1 is the maximum; inconclusive = response in the unintended direction; inactive = score below 0.9.

Tests used:
[1] = biological target: Cellular tumor antigen p53 (Homo sapiens) (UniProt P04637); assay: TOX21_p53_BLA_p2_ratio: Tox21 HCT-116 p53 Agonism Beta-lactamase Assay, Ratio, Phase 2 (AID 2283592)
Chain of Cellular tumor antigen p53 (Homo sapiens) (P04637 whole entry, looked up): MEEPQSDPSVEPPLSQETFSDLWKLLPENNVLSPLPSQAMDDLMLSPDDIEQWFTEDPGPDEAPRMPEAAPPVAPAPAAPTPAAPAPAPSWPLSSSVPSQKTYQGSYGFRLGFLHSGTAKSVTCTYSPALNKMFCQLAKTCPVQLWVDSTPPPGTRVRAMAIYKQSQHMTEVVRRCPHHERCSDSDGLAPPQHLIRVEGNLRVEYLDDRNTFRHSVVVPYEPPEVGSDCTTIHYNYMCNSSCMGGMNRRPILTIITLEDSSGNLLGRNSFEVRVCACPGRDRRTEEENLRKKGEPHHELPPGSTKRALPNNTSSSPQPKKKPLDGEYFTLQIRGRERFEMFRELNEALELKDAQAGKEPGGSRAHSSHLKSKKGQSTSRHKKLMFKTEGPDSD
Outline: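 An inducible beta-lactamase reporter in HCT116 cells signals p53 pathway activation. After 16 h chemical exposure at 37C, cells load CCF4-AM substrate for 2 h at room temperature; activity is the cleaved/uncleaved emission ratio relative to DMSO.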

[2] = biological target: Cellular tumor antigen p53 (Homo sapiens) (UniProt P04637); assay: TOX21_p53_BLA_p3_ratio: Tox21 HCT-116 p53 Agonism Beta-lactamase Assay, Ratio, Phase 3 (AID 2283596)
Outline: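 HCT116 p53-bla cells (4000/well) given compound in DMSO (217-fold dilution) after 5 h, incubated 16 h at 37C. CCF4-AM substrate 2 h at room temperature; 460/530 nm emission ratio, gain fitted against DMSO.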

[3] = TOX21_p53_BLA_p4_viability: Viability Assessment in the Tox21 HCT-116 p53 Agonism Beta-lactamase Assay, Phase 4 (AID 2283597);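 note: hits lower the luminescence signal meaning cytotoxicity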
Outline: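 Compound exposure of HCT116 cells lasts 16 h at 37C, 5% CO2, with DMSO stocks diluted 217-fold. Cellular ATP is then quantified by CellTiter-Glo luminescence after 30 min at room temperature.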

[4] = biological target: Cellular tumor antigen p53 (Homo sapiens) (UniProt P04637); assay: TOX21_p53_BLA_p5_ratio: Tox21 HCT-116 p53 Agonism Beta-lactamase Assay, Ratio, Phase 5 (AID 2283599)
Outline: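 Beta-lactamase reporter ratio (blue 460 nm over green 530 nm, 405 nm excitation) after 2 h CCF4-AM loading, in HCT-116 cells exposed 16 h at 37 C to compounds pinned at 217-fold dilution. Increases relative to DMSO baseline scored.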

[5] = biological target: Cellular tumor antigen p53 (Homo sapiens) (UniProt P04637); assay: TOX21_p53_BLA_p4_ratio: Tox21 HCT-116 p53 Agonism Beta-lactamase Assay, Ratio, Phase 4 (AID 2283601)
Outline: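 Signal is the blue/green (460nm/530nm) ratio of cleaved versus uncleaved CCF4-AM substrate, read after 2 h substrate loading. Cells were HCT116 carrying the p53-responsive beta-lactamase reporter, dosed 16 h at 37C, 5% CO2; CellTiter-Glo measured in parallel.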

[6] = TOX21_p53_BLA_p5_viability: Viability Assessment in the Tox21 HCT-116 p53 Agonism Beta-lactamase Assay, Phase 5 (AID 2283600)
Outline: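 Counter-readout for cytotoxicity: ATP-dependent luminescence from CellTiter-Glo, read in the beta-lactamase wells after 30 min at RT, following a 16 h compound exposure at 37C.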

[7] = CCTE_Shafer_MEA_dev_firing_rate_mean: CCTE's Neural Network Formation Assay for Mean Firing Rate, Shafer Lab (AID 2284031; active = hit-call score of the fitted dose curve at least 0.9, where 1 is the maximum; inactive = score below 0.9)
Outline: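 Primary rat cortical neurons on 48-well MEA plates, exposed from plating day 0 with dosing renewed on DIV 5 and 9. Mean well firing rate over active electrodes, recorded days 5, 7, 9, 12, summarised as trapezoidal AUC.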

[8] = CCTE_Shafer_MEA_dev_active_electrodes_number: CCTE's Neural Network Formation Assay for Number of Active Electrodes, Shafer Lab (AID 2284040);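 note: potency for loss of active electrodes versus DMSO so lower counts are hits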
Outline: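 Primary rat cortical neurons on 16-electrode MEA wells, exposed from day 0 through day 12 with compound renewed at DIV 5 and 9 feeds. Active electrodes (mean firing ≥5 spikes/min) counted at DIV 5, 7, 9, 12; trapezoidal AUC across days, loss-of-signal versus DMSO.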

[9] = CCTE_Shafer_MEA_dev_burst_rate: CCTE's Neural Network Formation Assay for Burst Rate, Shafer Lab (AID 2284042; active = hit-call score of the fitted dose curve at least 0.9, where 1 is the maximum; inactive = score below 0.9)
Outline: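 Primary rat cortical neurons on PEI-coated 48-well MEA plates (laminin added with cells at plating) (16 electrodes/well), exposed from plating to day 12, dosing renewed at DIV 5 and 9. Burst rate averaged over active electrodes, recorded DIV 5, 7, 9, 12, summarized as AUC; loss versus DMSO.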

[10] = CCTE_Shafer_MEA_dev_bursting_electrodes_number: CCTE's Neural Network Formation Assay for Number of Bursting Electrodes, Shafer Lab (AID 2284043);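 note: potency is for loss of bursting electrodes relative to DMSO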
Outline: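 Read-out is the per-well number of electrodes bursting at least once every 2 minutes, recorded on days 5, 7, 9 and 12 and collapsed by trapezoidal area under the curve. Cultures were primary rat cortical neurons on MEA plates, treated continuously from plating.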

[11] = CCTE_Shafer_MEA_dev_burst_duration_mean: CCTE's Neural Network Formation Assay for Mean Burst Duration, Shafer Lab (AID 2284045; active = hit-call score of the fitted dose curve at least 0.9, where 1 is the maximum; inactive = score below 0.9)
Outline: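 Read-out: average first-to-last-spike interval within single-electrode bursts, averaged over bursting electrodes per well, then summarised as area under the curve across days 5, 7, 9 and 12. Developing rat cortical networks were exposed from day 0.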

[12] = CCTE_Shafer_MEA_dev_interburst_interval_mean: CCTE's Neural Network Formation Assay for Mean Interburst Interval, Shafer Lab (AID 2284046; active = hit-call score of the fitted dose curve at least 0.9, where 1 is the maximum; inactive = score below 0.9;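 note: well-mean interburst interval of bursting electrodes as AUC over four recording days; curve fitted for decrease in interburst interval relative to DMSO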)
Outline: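 Recordings on days 5, 7, 9 and 12 give well-mean interburst interval across actively bursting electrodes, summarized as area under the curve. Cultures: rat cortical neurons, continuous exposure from day 0, compound renewed at feeds; decrease analyzed versus DMSO.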

[13] = CCTE_Shafer_MEA_dev_inter_network_spike_interval_mean: CCTE's Neural Network Formation Assay for Mean Inter-network Spike Interval, Shafer Lab (AID 2284047; active = hit-call score of the fitted dose curve at least 0.9, where 1 is the maximum; inactive = score below 0.9)
Outline: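 Primary rat cortical neurons on 16-electrode MEA wells, exposed from plating day 0 through DIV 12, compound renewed at DIV 5 and 9 media changes. Mean interval between network-spike peaks recorded DIV 5, 7, 9, 12; collapsed as trapezoidal AUC, fitted downward versus DMSO.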

[14] = CCTE_Shafer_MEA_dev_network_spike_number: CCTE's Neural Network Formation Assay for Number of Network Spikes, Shafer Lab (AID 2284048; active = hit-call score of the fitted dose curve at least 0.9, where 1 is the maximum; inactive = score below 0.9;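 note: synchronized bursts across electrodes counted on days 5 7 9 12 and integrated as AUC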)
Outline: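 Developing networks of primary rat cortical neurons are treated over 12 days starting at plating, with media and compound fully replaced on DIV 5 and 9. Network spike counts from four recording days are integrated as trapezoidal AUC.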

[15] = CCTE_Shafer_MEA_dev_network_spike_peak: CCTE's Neural Network Formation Assay for Mean Number of Electrodes in Network Spike, Shafer Lab (AID 2284049; active = hit-call score of the fitted dose curve at least 0.9, where 1 is the maximum; inactive = score below 0.9)
Outline: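 Rat cortical primary culture, 1.5 x 10^5 cells/well, 48-well MEA (16 electrodes/well). Dosing day 0 through DIV 12, full media/compound exchange DIV 5, 9. AxIS adaptive spike detection; AUC over days 5/7/9/12; loss-of-signal vs DMSO.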

[16] = CCTE_Shafer_MEA_dev_spike_duration_mean: CCTE's Neural Network Formation Assay for Mean Spike Duration, Shafer Lab (AID 2284051; active = hit-call score of the fitted dose curve at least 0.9, where 1 is the maximum; inactive = score below 0.9;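 note: mean network spike duration pooled as area under curve over DIV 5 to 12 recordings; potency for a decrease in mean network spike duration versus DMSO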)
Outline: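 Primary rat cortical neurons on 16-electrode MEA wells (PEI-coated, laminin in plating drop), exposed from plating through DIV 12 with compound renewed at DIV 5 and 9. Mean network-spike duration recorded DIV 5, 7, 9, 12; trapezoidal AUC across days, DMSO baseline.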

[17] = CCTE_Shafer_MEA_dev_network_spike_duration_std: CCTE's Neural Network Formation Assay for Standard Deviation of Network Spike Duration, Shafer Lab (AID 2284052; active = hit-call score of the fitted dose curve at least 0.9, where 1 is the maximum; inactive = score below 0.9;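 note: area under curve of spike duration SD across recording days 5 to 12; hits are decreases in network spike duration SD versus DMSO vehicle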)
Outline: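 Primary rat cortical neurons on PEI-coated 16-electrode MEA wells, exposed from plating day 0 through day 12 with compound renewed at DIV 5 and 9. Network spike duration SD recorded on days 5, 7, 9, 12, collapsed as trapezoidal AUC; loss-of-signal fit versus DMSO.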

[18] = CCTE_Shafer_MEA_dev_per_network_spike_spike_number_mean: CCTE's Neural Network Formation Assay for Mean Number of Spikes in a Network Spike, Shafer Lab (AID 2284053; active = hit-call score of the fitted dose curve at least 0.9, where 1 is the maximum; inactive = score below 0.9)
Outline: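 Primary rat cortical neurons on 48-well, 16-electrode MEA plates were exposed from plating to DIV 12, with dosing renewed on DIV 5 and 9. Spikes per network spike (0.05 s peak window) were recorded on DIV 5, 7, 9 and 12 and collapsed as trapezoidal AUC versus DMSO.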

[19] = CCTE_Shafer_MEA_dev_per_network_spike_spike_percent: CCTE's Neural Network Formation Assay for Percent of Spikes in a Network Spike, Shafer Lab (AID 2284054; active = hit-call score of the fitted dose curve at least 0.9, where 1 is the maximum; inactive = score below 0.9)
Outline: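 Rat primary cortical cultures, 1.5 x 10^5 cells/well on MEA. Continuous compound exposure d0–12, medium/compound renewed DIV 5, 9. Network-spike spike % (0.05 s peak window), AUC over 4 recordings, DMSO baseline.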

[20] = CCTE_Shafer_MEA_dev_LDH: CCTE's Lactate Dehydrogenase Assay for Cytotoxicity in the Neural Network Formation Assay, Shafer Lab (AID 2284068);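 note: exposure for twelve days from plating with re-dosing on DIV 5 and 9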
Outline: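 Primary rat cortical neurons were plated on PEI/laminin MEA plates and exposed from day 0 for twelve days, with compound renewed at DIV 5 and 9. Cytotoxicity was determined by spectrophotometric LDH assay relative to DMSO.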

[21] = CCTE_Shafer_MEA_dev_AB: CCTE's Alamar Blue Assay for Cytotoxicity in the Neural Network Formation Assay, Shafer Lab (AID 2284083);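 note: twelve days of exposure from plating with re-dosing on DIV 5 and 9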
Outline: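 Primary rat cortical neurons on PEI-coated 48-well MEA plates, 1.5 x 10^5 cells/well in laminin drop; compound exposure from day 0 of plating for twelve days, renewed at medium changes on DIV 5 and 9. Viability read as resazurin reduction by fluorescence, relative to DMSO.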

[22] = CCTE_Shafer_MEA_dev_mutual_information_norm: CCTE's Neural Network Formation Assay for Mutual Information Normalization, Shafer Lab (AID 2284091; active = hit-call score of the fitted dose curve at least 0.9, where 1 is the maximum; inactive = score below 0.9)
Outline: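 Developing rat cortical networks on 16-electrode MEA wells are treated throughout formation (DIV 0–12). Shared electrode information is recorded four times, converted to area-under-curve, and fitted for decreases against DMSO vehicle.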

[23] = CCTE_Shafer_MEA_dev_correlation_coefficient_mean: CCTE's Neural Network Formation Assay for Mean Correlation Coefficient, Shafer Lab (AID 2284093; active = hit-call score of the fitted dose curve at least 0.9, where 1 is the maximum; inactive = score below 0.9)
Outline: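 Spontaneous activity recorded on days 5, 7, 9 and 12 post-plating; pairwise spike correlations are averaged across active electrodes and collapsed to an area-under-curve. Rat cortical cultures are dosed from plating through 12 days, with compound renewed at media changes.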

[24] = CCTE_Mundy_HCI_Cortical_Synap_Neur_Matur_NeuriteSpotCountPerNeuriteLength: CCTE's Synaptogenesis and Neurite Maturation Assay in rat cortical cells for Neurite Spot Count per Neurite Length, Mundy Lab (AID 2284210; active = hit-call score of the fitted dose curve at least 0.9, where 1 is the maximum; inactive = score below 0.9)
Outline: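 Primary rat cortical neurons, compound exposure DIV 7–12, 288.33 h endpoint. Hoechst, anti-MAP2 and anti-synaptophysin labelling; neurite-associated puncta per neurite length scored by automated imaging relative to DMSO controls.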

[25] = CCTE_Mundy_HCI_Cortical_NOG_NeuriteLength: CCTE's Neurite Outgrowth Assay in rat cortical cells for Neurite Length, Mundy Lab (AID 2284213; active = hit-call score of the fitted dose curve at least 0.9, where 1 is the maximum; inactive = score below 0.9)
Outline: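 Neurite length was read by high-content imaging of βIII-tubulin-labelled neurites in rat primary cortical cultures. Activity was fitted relative to DMSO.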

[26] = CCTE_Mundy_HCI_Cortical_Synap_Neur_Matur_NeuriteLength: CCTE's Synaptogenesis and Neurite Maturation Assay in rat cortical cells for Neurite Length, Mundy Lab (AID 2284214; active = hit-call score of the fitted dose curve at least 0.9, where 1 is the maximum; inactive = score below 0.9)
Outline: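 Rat primary cortical cultures, AraC added DIV 5, dosed DIV 7 through DIV 12 […]. Fixed, MAP2/synaptophysin immunostained with Hoechst; neurite length by high-content imaging, fitted in positive direction versus DMSO.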

[27] = CCTE_Mundy_HCI_Cortical_Synap_Neur_Matur_SynapseCount: CCTE's Synaptogenesis and Neurite Maturation Assay in rat cortical cells for Synapse Count, Mundy Lab (AID 2284218; active = hit-call score of the fitted dose curve at least 0.9, where 1 is the maximum; inactive = score below 0.9)
Outline: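 Rat primary cortical cultures, AraC at DIV 5, chemical dosing DIV 7 to DIV 12 (288.33 h). Fixed cells stained for MAP2, synaptophysin and Hoechst; synapses per neuron counted by high-content imaging, loss of signal versus DMSO.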

[28] = CCTE_Mundy_HCI_hN2_NOG_NeuriteCount: CCTE's Neurite Outgrowth Assay in human hN2 cells for Neurite Count, Mundy Lab (AID 2284219)
Outline: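 In this morphology assay, hNP1-derived neurons received test chemical 2 h post-plating and were fixed two days later in warm paraformaldehyde/sucrose containing Hoechst 33342. Neurites, labelled by rabbit anti-βIII-tubulin (1:800) and Alexa Fluor-488 (1:500), were counted automatically.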

[29] = CCTE_Mundy_HCI_hN2_NOG_NeuriteLength: CCTE's Neurite Outgrowth Assay in human hN2 cells for Neurite Length, Mundy Lab (AID 2284220)
Outline: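 Plate hNP1-derived neurons, then add chemical 2 h later as a 1/10 dilution. Stain with anti-βIII-tubulin then Alexa Fluor-488 secondary, and image automatically to measure neurite length.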

[30] = CCTE_Mundy_HCI_hN2_NOG_NeuronCount: CCTE's Neurite Outgrowth Assay in human hN2 cells for Neuron Count, Mundy Lab (AID 2284221)
Outline: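 Read-out is the number of betaIII-tubulin-positive neurons imaged by automated high-content analysis, with DMSO as negative control.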

[31] = CCTE_Mundy_HCI_Cortical_Synap_Neur_Matur_CellBodySpotCount: CCTE's Synaptogenesis and Neurite Maturation Assay in rat cortical cells for Cell Body Spot Count, Mundy Lab (AID 2284223; active = hit-call score of the fitted dose curve at least 0.9, where 1 is the maximum; inactive = score below 0.9)
Outline: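 Synapse number at neuronal cell bodies was quantified as synaptophysin puncta per neuron in rat cortical cultures exposed from DIV 7 to DIV 12. Values were normalised to DMSO.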

[32] = CCTE_Mundy_HCI_Cortical_NOG_NeuronCount: CCTE's Neurite Outgrowth Assay in rat cortical cells for Neuron Count, Mundy Lab (AID 2284236);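 note: neurons counted by imaging betaIII-tubulin and Hoechst stained cortical cells; cells exposed to compound for about 48 hours before fixation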
Outline: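 Read-out: neuron number by high-content imaging of betaIII-tubulin (Alexa Fluor-488) and Hoechst-labelled rat primary cortical cells.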

[33] = CCTE_Mundy_HCI_hNP1_Casp3_7: CCTE's Caspase-Glo 3/7 Assay in human neuroprogenitor cells for Apoptosis, Mundy Lab (AID 2284240; active = hit-call score of the fitted dose curve at least 0.9, where 1 is the maximum; inactive = score below 0.9)
Outline: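 Apoptosis is scored by activated caspase-3/7 luminescence in WA09-derived neural progenitor cells, measured 26.5 h after chemical dosing. Values represent gain of signal relative to DMSO vehicle.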

Measured: AC50

CN(C)CCc1c[nH]c2cccc(O)c12
inactive: [1] | [2] | [3] | [4]

C[C@H]1CNCCc2ccc(Cl)cc21
inactive: [1] | [2] | [3] | [5]

S=C=NCc1ccccc1
inactive: [1] | [4] | [6] | [5]
active: [2] 42.9 µM

CN1C(=O)CN=C(c2ccccc2)c2cc(Cl)ccc21
active: [8] 15 µM | [10] 4.58 µM | [16] 3.06 µM | [19] 15 µM | [33] 23 µM
inactive: [1] | [2] | [4] | [6] | [5] | [7] | [9] | [11] | [12] | [13] | [14] | [15] | [17] | [18] | [20] | [21] | [22] | [23] | [24] | [25] | [26] | [27] | [28] | [29] | [30] | [31] | [32]
